Entries with a potency or affinity are not part of this list. The source made the active and inactive calls.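 The calls were made as follows: active = falling luciferase signal whose fitted half-maximal concentration is at most twice the top tested dose; inconclusive = flat inhibition between 30 and 70% or a poor curve fit; inactive = the rest.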
Test: off-target signal loss in HeLa-CEM21 co-culture – HeLa F-luc CTL cells, cherry-picked, counter-screen for HIV-1 Env fusion inhibitor project, dose response (AID 652040);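 also: more negative values mean stronger loss of luciferase signal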
Details: HeLa-F-luc CTL cells with CEM21, firefly luciferase counterscreen; series mostly up to 35 µM

| SMILES | outcome |
| --- | --- |
| COC(=O)[C@]12CCCCC=C1N(Cc1ccco1)C(=O)[C@H](CC(=O)NCCc1ccccc1OC)C2 | inactive |
| CC(C)CN(C(=O)c1ccc(S(=O)(=O)N2CCCCC2)cc1)C1CCS(=O)(=O)C1 (configuration not stated) | inactive |
| CC(C)CNS(=O)(=O)c1ccc(CCC(=O)N2CCN(Cc3ccc4c(c3)OCO4)CC2)cc1 | inactive |
| COc1ccc(OC2C(=O)N(Cc3ccc4c(c3)OCO4)C2c2cccs2)cc1 (configuration not stated) | inactive |
| CCN1CCN(S(=O)(=O)c2ccc(Cl)c(C(=O)Nc3ccccc3N3CCCC3)c2)CC1 | inactive |
| O=C(Nc1cc2c3c(c1)CC(=O)N3CCC2)c1ccc(Cl)cc1 | inactive |
| Cc1ccc(NS(=O)(=O)c2cc(C(=O)N(C)C3CCN(C)CC3)ccc2Cl)cc1Cl | inactive |
| c1csc(CNc2ncnc3sccc23)c1 | inactive |
| Cc1ccc(C2CC(=O)c3cnc(N4CCc5ccccc5C4)nc3C2)cc1 (configuration not stated) | inactive |
| O=C(CC1C(=O)NCCN1Cc1cccc(F)c1)NC1CCCCC1 (configuration not stated) | inactive |
| O=C(Cc1ccc(Cl)cc1Cl)Nc1ccncc1 | inactive |
| O=C(Nc1cccc(C(F)(F)F)c1)c1ccc(Cn2cc(Br)cn2)o1 | inactive |
| Cc1ccc(Cn2nnnc2CN2CCC(c3nc4ccc(Cl)cc4[nH]3)CC2)cc1 | inactive |
| CCn1c(/C=C/N(C)c2ccccc2)[n+](CC)c2ccc(Cl)cc21 | inactive |
| CC(C)(C)c1ccc(-c2noc(CCC(=O)NCC3CCCO3)n2)cc1 (configuration not stated) | inactive |
| O=C(COc1ccc(-n2cnnn2)cc1)Nc1ccc(F)c(F)c1 | inactive |
| Cc1cc(C(=O)N2CCC(C(=O)O)CC2)c(C(F)(F)F)o1 | inactive |

Source: PubChem BioAssay AID652040 (Broad Institute, 2013)
